This is an account of results in PubChem BioAssay AID2205 (University of Pittsburgh Molecular Library Screening Center, 2009).

Screen size: about 200,000 compounds; about 1,600 (0.8%) were called active.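 Rule for the calls: active = plate Z-score above 3 for both tubulin-high and condensed-nucleus cell shares, with cell loss under 80%, at 10 µM; inactive = the rest, inconclusive results apart.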 This excerpt belongs to a sample that is enriched for actives.

A short description of this test: microtubule stabilizers in HeLa cells, primary screen, imaging, high-content imaging (AID 2205).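 For % tubulin-high responders: anti alpha tubulin signal scored within the nucleus-defined area of each cell.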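 For toxicity: 0% = mean cell density of plate MIN control wells and 100% = no cells.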 As to conditions: HeLa tubulin immunostaining HCS, 24 h, at 10 µM; % Hoechst-high responders: measured here: nuclear condensation Hoechst responders, stronger effect = higher value, share of cells brighter than vehicle mean+2SD; % tubulin-high responders: stronger effect = higher value, share of cells brighter than vehicle mean+2SD; toxicity: measured here: cytotoxicity by cell density.
With `O=C(c1cnn(-c2ccc(Cl)cc2)c1)c1ccccc1O`, the % Hoechst-high responders was 3.19%, the % tubulin-high responders is 3.73% (inactive) and the toxicity was determined as 2.4%.
In the same order, the values of `CCc1ccc(NC(=O)CC2C(=O)NCCN2C(=S)Nc2ccccc2)cc1` (stereo unspecified) are 3%, 3.9% (inactive) and 11.2%.
As to `COc1ccc(C2NC(=S)NC3=C2CCc2ccccc23)cc1OC` (stereo unspecified), the % Hoechst-high responders is 3.43%, the % tubulin-high responders is 3.22% (inactive) and the toxicity was 5.09%.
In the case of `Cc1cc(C)cc(C(=O)NCC(=O)OCC(=O)N2CCCCC2)c1`, the % Hoechst-high responders turned out to be 1.86%, the % tubulin-high responders is 1.01% (inactive) and the toxicity was determined as 6.66%.
Regarding `COc1cc(/C=C(\C#N)c2nc3c(s2)CC(C)CC3)ccc1O` (stereo unspecified), the % Hoechst-high responders was 2.11%, the % tubulin-high responders was 1.86% (inactive) and the toxicity came to 0.488%.
As to `COc1cccc(C(=O)Nc2ccc(N3CCCC3)cc2)c1`, the % Hoechst-high responders is 30.7%, the % tubulin-high responders was 25.7% (active) and the toxicity came to 50.6%.
The matching figures for `Cc1cccc(CSc2nnc(NC(=O)CSc3nnc(C)s3)s2)c1`: 1.18%, 2.97% (inactive) and 12.2%.
In the same order, the values of `O=c1[nH]n(-c2ccc([N+](=O)[O-])cc2)c(=O)c2ccccc12` are 1.89%, 3.4% (inactive) and 9.65%.
Regarding `COc1ccccc1Nc1nc(N)nc(CN(C)C2CCCCC2)n1`, the % Hoechst-high responders worked out at 1.52%, the % tubulin-high responders was 3.4% (inactive) and the toxicity is 5.42%.
As to `CN1CCN(c2ccc(NC(=O)c3ccc4c(c3)[nH]c(=O)n4Cc3ccc(F)cc3)cc2)CC1`, the % Hoechst-high responders turned out to be 2.93%, the % tubulin-high responders was 3.59% (inactive) and the toxicity amounted to 6.48%.
For the compound `CCOC(=O)c1cnc2ccc(F)cc2c1Nc1ccc2c(c1)OCCO2`, the % Hoechst-high responders was determined as 3.26%, the % tubulin-high responders is 2.38% (inactive) and the toxicity stood at 9.58%.
On to `CCC(=O)/C=C1\Sc2ccccc2N1CC`, for which the % Hoechst-high responders was found to be 0.853%, the % tubulin-high responders is 4.83% (inactive) and the toxicity was 6.64%.
The matching figures for `COc1ccc(N2CCN(C(=O)CCSCc3ccccc3F)CC2)cc1`: 1.53%, 3.62% (inactive) and 4.73%.
Take `Cc1ccc(-n2c(SCC(=O)N3c4ccccc4Sc4ccccc43)nnc2-c2ccncc2)cc1`: the % Hoechst-high responders was determined as 1.48%, the % tubulin-high responders is 4.83% (inactive) and the toxicity came to 6.63%.
For `O=C(c1cc(=O)c2ccccc2o1)N1CCN(c2ccccc2)CC1`, the % Hoechst-high responders is 2.26%, the % tubulin-high responders is 4.68% (inactive) and the toxicity turned out to be 10.7%.
Regarding `Cc1ccc(S(=O)(=O)N(C)C2(C)CCS(=O)(=O)C2)cc1` (stereo unspecified), the % Hoechst-high responders was determined as 1.21%, the % tubulin-high responders was 1.1% (inactive) and the toxicity was 7.98%.
The matching figures for `O=C1CC(=O)Nc2cc(S(=O)(=O)N3CCN(c4cccc(C(F)(F)F)c4)CC3)ccc2N1`: 10.2%, 22.1% (active) and 36.8%.
With `CC(=O)Nc1ccc(Nc2c3ccccc3nc3ccccc23)cc1`, the % Hoechst-high responders came out at 8.03%, the % tubulin-high responders was 12.5% (inactive) and the toxicity came out at 40.3%.
In the same order, the values of `CC(/C=N/NC(=O)c1cc(-c2ccc3ccccc3c2)n[nH]1)=C\c1ccco1` are 24.9%, 18.2% (active) and 26.2%.
The matching figures for `C/C(CCC(=O)OC[C@H]1O[C@H](C#Cc2ccccc2)C=C[C@@H]1Oc1ccc(C)cc1)=N\OC[C@@H](O)[C@H]1O[C@@H]2OC(C)(C)O[C@@H]2[C@H]1O`: 2.47%, 2.74% (inactive) and 9.27%.
On to `Cc1nccn1CCCNC(=O)CC1C(=O)NCCN1Cc1ccc(Cl)c(F)c1` (stereo unspecified), for which the % Hoechst-high responders was determined as 2.31%, the % tubulin-high responders was 2.68% (inactive) and the toxicity came to 1.05%.
In the same order, the values of `COC(=O)C1=C(Nc2ccc(C)cc2)C=C(C)C(C(=O)OC)C1c1ccc(F)cc1` (stereo unspecified) are 21.1%, 34.1% (active) and 39.5%.
For `Cc1onc(C(=O)NCc2ccc(F)cc2)c1[N+](=O)[O-]`, the % Hoechst-high responders was found to be 1.75%, the % tubulin-high responders was 2.95% (inactive) and the toxicity was 6.2%.
Regarding `CCn1c(/C=C/Nc2ccccc2)[n+](CC)c2ccc(C(=O)OCC(F)(F)F)cc21`, the % Hoechst-high responders stood at 3.06%, the % tubulin-high responders is 2.82% (inactive) and the toxicity was 0.486%.
Consider `CC(C)n1c(=O)[nH]c2cc(C(=O)Nc3ccccc3)ccc21`, for which the % Hoechst-high responders came out at 0.954%, the % tubulin-high responders is 1.61% (inactive) and the toxicity turned out to be 1.51%.
In the same order, the values of `CCCOC(=O)c1[nH]c2c(c1C)C(=O)CC(c1cccs1)C2` (stereo unspecified) are 49.4%, 25.2% (active) and 48.6%.
In the same order, the values of `COc1cccc(CN(C)CC(=O)Nc2sc3c(c2C#N)CCC3)c1` are 1.26%, 3.67% (inactive) and 4.57%.
In the same order, the values of `CCOC(=O)Cc1ncccc1C(=O)Nc1ccc(OC)cc1` are 2.23%, 3.2% (inactive) and 5.66%.
For `COC(=O)CNC(=O)c1ccccc1F`, the % Hoechst-high responders stood at 1.58%, the % tubulin-high responders is 0.975% (inactive) and the toxicity came to 9.24%.
For the compound `Cc1cc(C)n(-c2nc(C(F)(F)F)nc3ccccc23)n1`, the % Hoechst-high responders was determined as 2.48%, the % tubulin-high responders was 5.42% (inactive) and the toxicity was found to be 5.25%.
In the same order, the values of `CCC1(CC)Cc2ccccc2-c2nc3ccccc3c(=O)n21` are 1.65%, 4.36% (inactive) and 6.77%.
In the same order, the values of `Cc1ccc2nc(-c3ccccn3)cc(C(=O)Nc3ccc4c(c3)OCO4)c2c1` are 2.11%, 3.85% (inactive) and 5.75%.
In the same order, the values of `CCOC(=O)c1sc2nc(CSc3ccccc3)[nH]c(=O)c2c1C` are 28.5%, 17.6% (active) and 32.2%.
As for `O=c1cc(N2CCCCC2)c(-c2ccccc2)nn1Cc1cccc(F)c1`, the % Hoechst-high responders was 0.91%, the % tubulin-high responders is 7.03% (inactive) and the toxicity came to 4.95%.
Regarding `Cc1cccc(NC(=O)c2sc(-c3ccccc3)nc2-c2ccc([N+](=O)[O-])cc2)c1`, the % Hoechst-high responders came out at 5.34%, the % tubulin-high responders is 2.13% (inactive) and the toxicity was determined as 9.44%.
In the case of `O=C(Nc1ccn(Cc2ccccc2)n1)c1n[nH]c([N+](=O)[O-])c1Cl`, the % Hoechst-high responders was determined as 13.3%, the % tubulin-high responders was 9.59% (active) and the toxicity stood at 24.4%.
In the same order, the values of `O=C(Nc1ccn(Cc2ccccc2)n1)c1cccc(F)c1` are 3.02%, 4.62% (inactive) and 3.61%.
